Counter-ions that a name gives are not always drawn. Unmarked numbers belong to inactive results.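 The calls were made as follows: for the amine columns active = adjusted P below 0.05 in both replicates with a change the same way and a mean fold change under 0.8 or over 1.25; inactive = the rest.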

For the experiment, the system named is Klebsiella aerogenes DSM 30053. In words: fold change of Cadaverine concentration vs plate DMSO controls (fold change (ratio)); higher = more amine produced, active = hit call of the paper (significant change in both replicates, either direction). The conditions noted are these: incubation time: 27 h, anaerobic, 37 °C. Put shortly: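 Anaerobic mGAM cultures of four gut bacterial strains were grown at 37 °C for 27 h in 80 µL wells, starting at OD 0.1 before 1:1 dilution. Compounds were at 20 µM final (sweeteners 50 µM). Whole cultures were extracted with cold acetonitrile/methanol containing 0.1% formic acid and centrifuged. Amines were quantified by LC–triple-quadrupole MS (dynamic MRM) against external calibration curves and drift-corrected within batch. Each value is the fold change versus plate DMSO controls, averaged over 2 biological replicates.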
Take `CCCSS/C(CCO)=C(/C)N(C=O)Cc1cnc(C)nc1N` [Prosultiamine] (20 µM): the “fold change of Cadaverine concentration” value is 0.984.
The same measure for `CN(C)CCOC(c1ccccc1)c1ccccc1.Cn1c(=O)c2[nH]c(Cl)nc2n(C)c1=O` [Dimenhydrinate] (20 µM): 0.985; for `CCCCCCCN(CC)CCCC(O)c1ccc(NS(C)(=O)=O)cc1` (centres undefined) [Ibutilide fumarate] (20 µM): 1.01.
On to `Cc1cccc(Nc2ccncc2S(=O)(=O)NC(=O)NC(C)C)c1` [Torsemide] (20 µM), for which the “fold change of Cadaverine concentration” value was 0.986.
Regarding `C=C1c2cccc(O)c2C(O)=C2C(=O)[C@]3(O)C(O)=C(C(N)=O)C(=O)[C@@H](N(C)C)[C@@H]3[C@@H](O)[C@H]12` [Methacycline hydrochloride] (20 µM), the “fold change of Cadaverine concentration” value is 0.536 (active).
As for `O=C(O)CNC(=O)C(CS)Cc1ccccc1` (centres undefined) [Thiorphan] (20 µM), the “fold change of Cadaverine concentration” value is 1.02.
Then `CCn1cc(C(=O)O)c(=O)c2cc(F)c(N3CCNCC3)nc21` [Enoxacin] (20 µM), with 0.961; and `Cc1ccc(-c2ncc(Cl)cc2-c2ccc(S(C)(=O)=O)cc2)cn1` [Etoricoxib] (20 µM), with 1.03; and `CNC(=O)OCc1cccc(COC(=O)NC)n1` [Pyricarbate] (20 µM), with 0.995.
Then `N#Cc1cc(NC(=O)C(=O)O)c(Cl)c(NC(=O)C(=O)O)c1` [Lodoxamide] (20 µM), with 0.997; and `CNC1(C)C2CCC(C2)C1(C)C` (centres undefined) [Mecamylamine hydrochloride] (20 µM), with 1; and `CCOC(=O)[C@H](CCc1ccccc1)N[C@@H](C)C(=O)N(CC(=O)O)C1Cc2ccccc2C1` [Delapril Hydrochloride] (20 µM), with 0.998.
`CN1[C@@H]2CC[C@H]1C[C@@H](OC(c1ccccc1)c1ccccc1)C2` [Benztropine mesylate] (20 µM): the “fold change of Cadaverine concentration” value is 0.995.
Regarding `C[N+]1(CCCCC[N+]2(C)CCCC2)CCCC1` [Pentolinium bitartrate] (20 µM), the “fold change of Cadaverine concentration” value is 0.999.
In the case of `CC(=O)Oc1cc(C(F)(F)F)ccc1C(=O)O` [Triflusal] (20 µM), the “fold change of Cadaverine concentration” value is 0.992.
The same measure for `COc1ccc2cc(CCC(C)=O)ccc2c1` [Nabumetone] (20 µM): 1.01.
The same measure for `CN1C(=O)CC(c2ccccc2)C1=O` (centres undefined) [Phensuximide] (20 µM): 0.989.
Then `CC(N)CCCC(C)(C)O` (centres undefined) [Heptaminol hydrochloride] (20 µM), with 0.994; and `CN(C)CCOC(c1ccc(Cl)cc1)c1ccccn1` (centres undefined) [Carbinoxamine maleate salt] (20 µM), with 1; and `C=CCN1CCCC1CNC(=O)c1cc2nn[nH]c2cc1OC` (centres undefined) [Alizapride hydrochloride] (20 µM), with 0.99.
Turning to `CC1(C)O[C@@H]2C[C@H]3[C@@H]4C[C@H](F)C5=CC(=O)C=C[C@]5(C)[C@H]4[C@@H](O)C[C@]3(C)[C@]2(C(=O)CO)O1` [Flunisolide] (20 µM), the “fold change of Cadaverine concentration” value is 1.09.
The same measure for `C=CC(N)CCC(=O)O` (centres undefined) [Vigabatrin hydrochloride] (20 µM): 1.03; for `CC(N)C12CC3CC(CC(C3)C1)C2` (centres undefined) [Rimantadine hydrochloride] (20 µM): 0.994; for `O=C(O)c1cc(-c2ccc(F)cc2F)ccc1O` [Diflunisal] (20 µM): 0.994.
Consider `OC[C@H]1O[C@@H](O[C@@H]2[C@@H](CO)OC(O)(CO)[C@H]2O)[C@H](O)[C@@H](O)[C@H]1O` (mixture of isomers) [Lactulose] (50 µM), for which the “fold change of Cadaverine concentration” value was 0.994.
The same measure for `COc1ccc2c3c1O[C@H]1C[C@@H](O)C=C[C@@]31CCN(C)C2` [Galanthamine hydrobromide] (20 µM): 0.999.
Take `O=C(CCNNC(=O)c1ccncc1)NCc1ccccc1` [Nialamide] (20 µM): the “fold change of Cadaverine concentration” value was 0.998.
On to `CC(C)OC(=O)C(C)(C)Oc1ccc(C(=O)c2ccc(Cl)cc2)cc1` [Fenofibrate] (20 µM), for which the “fold change of Cadaverine concentration” value was 1.01.
The same measure for `Cc1ccc2c(c1)c1c3n2CCNC3CCC1` (centres undefined) [Pirlindole mesylate] (20 µM): 1; for `CC[N+](C)(C)Cc1ccccc1Br` [Bretylium tosylate] (20 µM): 1.02.
For `COC(=O)[C@H](Cc1ccccc1)NC(=O)[C@H](CC(=O)O)NCCCc1ccc(OC)c(O)c1` [Advantame] (50 µM), the “fold change of Cadaverine concentration” value was 0.996.
Then `O=C(c1cc(O)c(O)c(O)c1)c1ccc(O)c(O)c1O` [Exifone] (20 µM), with 1; and `COc1cc(N)cn[n+]1-c1ccccc1` [Amezinium metilsulfate] (20 µM), with 0.995; and `CN[C@@H]1[C@@H](O[C@H]2O[C@H](CO)[C@@H](N)[C@H](O)[C@H]2O)OC2C[C@@H](N)[C@@H](O[C@H]3[C@H](O)[C@@H](O)[C@H](N)C[C@@H]3N)OC2[C@@H]1O` (some centres undefined) [Apramycin] (20 µM), with 1.02.
Turning to `COc1ccc2[nH]c([S+]([O-])Cc3ncc(C)c(OC)c3C)nc2n1` (centres undefined) [Tenatoprazole] (20 µM), the “fold change of Cadaverine concentration” value is 0.995.
The same measure for `CCCCC(=O)O[C@H]1CC[C@H]2[C@@H]3CCc4cc(O)ccc4[C@H]3CC[C@]12C` [Estradiol Valerate] (20 µM): 1.05; for `O=C(O)CCc1nc(-c2ccccc2)c(-c2ccccc2)o1` [Oxaprozin] (20 µM): 0.979; for `CC(C)(C)NC[C@H](O)c1ccc(O)c(CO)c1` [Levalbuterol hydrochloride] (20 µM): 0.994.
Consider `COc1ccc(C(=O)c2ccc(C)cc2)c(O)c1` [Mexenone] (20 µM), for which the “fold change of Cadaverine concentration” value was 0.998.

For the origin of these results see the supplement of paper PMC12494721.
